According to the supplement of paper PMC10849652:
The full data set covers some 7,900 targets. This sample favours those with a hit. About 0.6% of all pairs of compound and target were hits. A number with no mark means an inactive call.

Sequence of UniProt Q9BTE6 (Q9BTE6 whole entry, looked up): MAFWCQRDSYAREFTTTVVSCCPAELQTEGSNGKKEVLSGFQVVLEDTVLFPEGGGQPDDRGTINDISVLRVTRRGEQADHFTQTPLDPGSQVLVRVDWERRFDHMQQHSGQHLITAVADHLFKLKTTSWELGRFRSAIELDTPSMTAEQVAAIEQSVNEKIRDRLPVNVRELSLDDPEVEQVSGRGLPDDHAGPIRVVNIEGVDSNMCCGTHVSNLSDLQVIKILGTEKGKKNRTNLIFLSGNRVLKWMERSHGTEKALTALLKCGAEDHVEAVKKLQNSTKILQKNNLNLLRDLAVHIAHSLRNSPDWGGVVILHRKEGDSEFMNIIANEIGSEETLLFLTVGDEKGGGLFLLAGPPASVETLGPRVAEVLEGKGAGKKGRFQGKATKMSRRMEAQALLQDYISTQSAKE
Sequence of UniProt Q93084 (Q93084 whole entry, looked up): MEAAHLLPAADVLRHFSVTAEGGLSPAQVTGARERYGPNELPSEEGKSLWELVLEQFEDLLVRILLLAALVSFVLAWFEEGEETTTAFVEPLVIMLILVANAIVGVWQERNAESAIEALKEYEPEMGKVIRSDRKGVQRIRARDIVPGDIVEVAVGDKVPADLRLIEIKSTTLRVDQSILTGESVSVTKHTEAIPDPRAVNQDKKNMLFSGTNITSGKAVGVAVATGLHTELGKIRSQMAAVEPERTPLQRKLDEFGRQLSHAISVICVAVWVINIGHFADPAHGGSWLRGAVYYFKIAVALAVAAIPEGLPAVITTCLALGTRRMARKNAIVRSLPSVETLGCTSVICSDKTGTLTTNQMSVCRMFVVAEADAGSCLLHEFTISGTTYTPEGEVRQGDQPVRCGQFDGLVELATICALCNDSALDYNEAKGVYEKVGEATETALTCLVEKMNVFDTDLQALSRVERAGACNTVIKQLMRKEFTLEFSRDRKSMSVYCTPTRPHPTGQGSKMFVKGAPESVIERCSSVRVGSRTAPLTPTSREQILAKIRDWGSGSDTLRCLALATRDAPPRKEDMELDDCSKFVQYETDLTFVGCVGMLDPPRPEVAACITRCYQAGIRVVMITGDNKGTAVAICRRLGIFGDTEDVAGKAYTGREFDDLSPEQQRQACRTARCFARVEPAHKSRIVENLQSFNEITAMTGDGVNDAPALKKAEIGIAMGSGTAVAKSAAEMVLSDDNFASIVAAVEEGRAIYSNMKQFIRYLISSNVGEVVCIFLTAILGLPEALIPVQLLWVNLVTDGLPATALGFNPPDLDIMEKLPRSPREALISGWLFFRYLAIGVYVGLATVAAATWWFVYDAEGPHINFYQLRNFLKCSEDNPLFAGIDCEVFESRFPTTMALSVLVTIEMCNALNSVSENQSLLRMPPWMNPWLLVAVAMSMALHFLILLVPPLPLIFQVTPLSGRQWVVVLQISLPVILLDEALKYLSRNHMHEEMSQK
Sequence of UniProt Q02252 (Q02252 whole entry, looked up): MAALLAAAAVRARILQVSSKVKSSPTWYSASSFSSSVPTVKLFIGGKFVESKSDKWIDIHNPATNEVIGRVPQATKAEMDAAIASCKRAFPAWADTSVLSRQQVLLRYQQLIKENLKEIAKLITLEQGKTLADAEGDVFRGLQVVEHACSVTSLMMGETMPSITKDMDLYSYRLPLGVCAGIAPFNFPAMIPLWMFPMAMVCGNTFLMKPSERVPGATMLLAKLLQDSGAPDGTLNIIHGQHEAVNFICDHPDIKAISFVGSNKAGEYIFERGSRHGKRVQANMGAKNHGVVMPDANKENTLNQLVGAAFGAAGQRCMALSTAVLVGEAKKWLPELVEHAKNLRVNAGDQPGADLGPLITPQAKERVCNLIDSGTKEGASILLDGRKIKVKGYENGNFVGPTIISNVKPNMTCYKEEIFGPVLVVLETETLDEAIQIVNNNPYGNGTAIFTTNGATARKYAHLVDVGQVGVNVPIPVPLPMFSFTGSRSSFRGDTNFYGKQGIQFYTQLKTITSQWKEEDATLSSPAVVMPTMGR
Sequence of UniProt Q99798 (Q99798 whole entry, looked up): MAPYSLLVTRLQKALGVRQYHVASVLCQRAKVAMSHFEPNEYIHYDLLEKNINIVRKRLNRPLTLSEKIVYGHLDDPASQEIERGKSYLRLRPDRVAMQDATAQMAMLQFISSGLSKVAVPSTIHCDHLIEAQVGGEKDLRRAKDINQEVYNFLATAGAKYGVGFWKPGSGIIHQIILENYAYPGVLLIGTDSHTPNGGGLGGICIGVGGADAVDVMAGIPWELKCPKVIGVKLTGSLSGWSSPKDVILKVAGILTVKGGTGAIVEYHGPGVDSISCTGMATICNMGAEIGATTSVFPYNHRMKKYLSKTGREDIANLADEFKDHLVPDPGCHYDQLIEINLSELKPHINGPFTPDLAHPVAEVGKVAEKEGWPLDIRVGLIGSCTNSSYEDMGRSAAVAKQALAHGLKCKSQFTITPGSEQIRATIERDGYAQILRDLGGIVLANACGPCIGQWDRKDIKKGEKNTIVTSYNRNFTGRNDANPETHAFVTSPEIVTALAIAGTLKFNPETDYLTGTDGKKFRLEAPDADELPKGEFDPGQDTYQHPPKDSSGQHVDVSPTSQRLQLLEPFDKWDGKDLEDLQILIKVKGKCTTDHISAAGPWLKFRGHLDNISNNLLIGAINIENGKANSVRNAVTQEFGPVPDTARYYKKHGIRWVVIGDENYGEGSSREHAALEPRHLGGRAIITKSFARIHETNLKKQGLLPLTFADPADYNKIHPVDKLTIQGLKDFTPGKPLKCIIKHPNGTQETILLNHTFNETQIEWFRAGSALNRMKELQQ
Sequence of UniProt Q96KE9 (Q96KE9 whole entry, looked up): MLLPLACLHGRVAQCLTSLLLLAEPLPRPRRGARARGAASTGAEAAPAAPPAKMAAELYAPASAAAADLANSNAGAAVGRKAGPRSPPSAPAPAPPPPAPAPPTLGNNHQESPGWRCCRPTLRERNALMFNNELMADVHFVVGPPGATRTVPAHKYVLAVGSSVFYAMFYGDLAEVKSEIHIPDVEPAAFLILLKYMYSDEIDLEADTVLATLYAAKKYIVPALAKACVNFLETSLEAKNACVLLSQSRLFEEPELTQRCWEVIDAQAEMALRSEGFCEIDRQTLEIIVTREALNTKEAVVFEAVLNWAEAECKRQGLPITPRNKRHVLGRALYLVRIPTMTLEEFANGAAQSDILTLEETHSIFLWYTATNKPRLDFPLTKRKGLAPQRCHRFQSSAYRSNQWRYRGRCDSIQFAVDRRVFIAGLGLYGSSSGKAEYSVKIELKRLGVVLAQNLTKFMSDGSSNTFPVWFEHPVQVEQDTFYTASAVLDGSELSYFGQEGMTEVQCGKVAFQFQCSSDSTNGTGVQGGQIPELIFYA
Sequence of UniProt O43865 (O43865 whole entry, looked up): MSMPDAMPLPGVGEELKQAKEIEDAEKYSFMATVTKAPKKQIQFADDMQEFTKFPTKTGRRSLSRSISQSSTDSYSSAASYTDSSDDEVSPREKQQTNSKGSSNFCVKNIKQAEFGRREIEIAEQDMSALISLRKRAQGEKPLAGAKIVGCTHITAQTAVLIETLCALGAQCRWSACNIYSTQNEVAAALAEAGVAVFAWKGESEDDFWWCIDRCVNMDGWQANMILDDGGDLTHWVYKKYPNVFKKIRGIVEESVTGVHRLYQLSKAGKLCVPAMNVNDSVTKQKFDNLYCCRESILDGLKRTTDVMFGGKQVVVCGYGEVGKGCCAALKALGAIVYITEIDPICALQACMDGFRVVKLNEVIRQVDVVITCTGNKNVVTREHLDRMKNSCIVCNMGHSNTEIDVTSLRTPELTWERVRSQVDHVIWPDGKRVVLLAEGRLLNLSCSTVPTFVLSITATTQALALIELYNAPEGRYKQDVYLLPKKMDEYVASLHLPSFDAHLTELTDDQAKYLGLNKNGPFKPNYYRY
Sequence of UniProt Q9Y2Y0 (Q9Y2Y0 whole entry, looked up): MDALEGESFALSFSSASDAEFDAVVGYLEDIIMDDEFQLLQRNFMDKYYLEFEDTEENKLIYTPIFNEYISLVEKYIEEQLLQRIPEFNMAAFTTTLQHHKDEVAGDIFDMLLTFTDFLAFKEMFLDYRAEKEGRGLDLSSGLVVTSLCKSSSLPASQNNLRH
Sequence of UniProt Q9H8Y5 (Q9H8Y5 whole entry, looked up): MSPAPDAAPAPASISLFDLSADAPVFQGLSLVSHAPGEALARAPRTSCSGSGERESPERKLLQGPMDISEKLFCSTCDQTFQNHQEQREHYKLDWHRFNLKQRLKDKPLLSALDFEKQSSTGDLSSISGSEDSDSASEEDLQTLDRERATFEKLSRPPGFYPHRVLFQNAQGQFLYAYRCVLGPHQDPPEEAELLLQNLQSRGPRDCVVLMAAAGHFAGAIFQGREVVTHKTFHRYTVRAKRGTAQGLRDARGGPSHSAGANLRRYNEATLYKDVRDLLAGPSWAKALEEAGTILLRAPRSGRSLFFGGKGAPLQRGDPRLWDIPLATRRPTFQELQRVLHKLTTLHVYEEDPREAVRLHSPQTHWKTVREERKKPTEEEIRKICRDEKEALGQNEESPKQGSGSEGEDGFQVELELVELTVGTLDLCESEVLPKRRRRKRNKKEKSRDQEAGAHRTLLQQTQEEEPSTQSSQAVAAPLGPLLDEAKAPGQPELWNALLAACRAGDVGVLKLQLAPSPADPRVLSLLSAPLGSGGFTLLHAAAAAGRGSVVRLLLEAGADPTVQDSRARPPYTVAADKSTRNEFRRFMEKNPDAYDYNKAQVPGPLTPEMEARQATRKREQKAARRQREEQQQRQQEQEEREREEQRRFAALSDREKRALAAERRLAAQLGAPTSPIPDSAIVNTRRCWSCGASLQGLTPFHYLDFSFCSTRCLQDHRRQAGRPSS
Sequence of UniProt Q9P287 (Q9P287 whole entry, looked up): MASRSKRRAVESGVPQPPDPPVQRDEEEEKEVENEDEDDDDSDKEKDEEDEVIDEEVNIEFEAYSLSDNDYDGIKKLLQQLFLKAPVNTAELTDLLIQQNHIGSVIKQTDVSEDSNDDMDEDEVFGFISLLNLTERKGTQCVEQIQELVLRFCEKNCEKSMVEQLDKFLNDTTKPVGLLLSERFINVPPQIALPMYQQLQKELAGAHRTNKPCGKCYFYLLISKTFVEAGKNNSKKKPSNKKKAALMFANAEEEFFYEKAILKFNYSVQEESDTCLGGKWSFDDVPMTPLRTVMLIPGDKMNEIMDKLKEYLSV

What follows are targets tested with C1=CC(=CC=C1C2=NC3=C(N2)C=C(C=C3)C(=O)N)OC4=CC=C(C=C4)Cl (assay: log2 fold change, soluble protein after heating vs DMSO (PISA); higher = thermal stabilisation; K562 cells, 10 uM, 30 min; active = over 0.2 and 3.5 SD of the protein, either way, in both replicates (recomputed)).
Method in brief: (§1)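 For each measurement, 10 μM compound was applied for 30 min to K562 cells at 2×10^6 cells/mL. Aliquots were heated for 3 min across 48°C-58°C, pooled, and extracted in PBS with 0.5% NP-40 at 4°C; the supernatant after 21,000xg for 90 min was soluble protein. This was quantified by TMTpro 16plex LC-MS/MS with channel sums equalised, and thermal stability was reported relative to control samples from duplicates, on a log2 fold-change scale.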
With AARSD1 isoform 3 (UniProt Q9BTE6) the log2 fold change was -0.014. Work on ALDH6A1 (UniProt Q02252) yielded a log2 fold change of -0.144. For ATP6V1H (UniProt Q9UI12), the log2 fold change was 0.035. Target ALG5 (UniProt Q9Y673) has a log2 fold change of 0.008. Target ARHGAP1 (UniProt Q07960) has a log2 fold change of 0.021. BMP2K (UniProt Q9NSY1) showed a log2 fold change of -0.024. With AHCYL1 (UniProt O43865) the log2 fold change was -0.042. In the case of ANKZF1 (UniProt Q9H8Y5), the log2 fold change is reported as 0. AIP (UniProt O00170) showed a log2 fold change of -0.006. For ATP23 (UniProt Q9Y6H3), the log2 fold change was 0.033. BRD4 (UniProt O60885) was tested, and the log2 fold change was 0.003. BCCIP (UniProt Q9P287) gave a log2 fold change of -0.027. For BTBD6 (UniProt Q96KE9), the log2 fold change was -0.188. For ABCB6 (UniProt Q9NP58), the log2 fold change was 0.037. ATAD3B (UniProt Q5T9A4) was tested, and the log2 fold change was -0.006. BCL9L (UniProt Q86UU0) was tested, and the log2 fold change was 0.049. For AP2A2 isoform 2 (UniProt O94973), the log2 fold change was -0.012. For ADK (UniProt P55263), the log2 fold change was -0.062. For AKR1C2 (UniProt P52895), the log2 fold change was -0.092. Target BCLAF1 (UniProt Q9NYF8) has a log2 fold change of 0.082. ACO2 (UniProt Q99798) was tested, and the log2 fold change was -0.014. For ALDH2 (UniProt P05091), the log2 fold change was 0.021. With ATF7 isoform 6 (UniProt P17544) the log2 fold change was 0.021. For AMD1 (UniProt P17707), the log2 fold change was 0.094. ARFIP1 (UniProt P53367) showed a log2 fold change of 0.094. AKT1 (UniProt P31749) gave a log2 fold change of -0.067. Target ABCA4 (UniProt P78363) has a log2 fold change of -0.151. BLOC1S3 (UniProt Q6QNY0) gave a log2 fold change of -0.003. ARL2BP (UniProt Q9Y2Y0) showed a log2 fold change of -0.02. In the case of AGPS (UniProt O00116), the log2 fold change is reported as 0.256 (active). With AMFR (UniProt Q9UKV5) the log2 fold change was -0.062. With AGPAT1 (UniProt Q99943) the log2 fold change was -0.014. For BOP1 (UniProt Q14137), the log2 fold change was 0. AKAP8L (UniProt Q9ULX6) was tested, and the log2 fold change was 0.026. Work on ATP2A3 isoform 2 (UniProt Q93084) yielded a log2 fold change of -0.002. In the case of ATAD1 (UniProt Q8NBU5), the log2 fold change is reported as 0.021.

What follows are targets tested with C1=CC2=C(C=CC(=C2)/C=C\3/C(=O)NC(=NCC4=CC=CS4)S3)N=C1 in the same assay as above.
Method in brief: as §1
AARSD1 isoform 3 (UniProt Q9BTE6) showed a log2 fold change of -0.027. ALDH6A1 (UniProt Q02252) gave a log2 fold change of 0.074. ATP6V1H (UniProt Q9UI12) was tested, and the log2 fold change was -0.008. ALG5 (UniProt Q9Y673) was tested, and the log2 fold change was 0.023. ARHGAP1 (UniProt Q07960) gave a log2 fold change of 0.038. Target BMP2K (UniProt Q9NSY1) has a log2 fold change of 0.178. In the case of AHCYL1 (UniProt O43865), the log2 fold change is reported as 0.001. ANKZF1 (UniProt Q9H8Y5) showed a log2 fold change of 0.015. AIP (UniProt O00170) showed a log2 fold change of 0.042. Target ATP23 (UniProt Q9Y6H3) has a log2 fold change of 0.051. BRD4 (UniProt O60885) showed a log2 fold change of 0.025. BCCIP (UniProt Q9P287) showed a log2 fold change of -0.029. BTBD6 (UniProt Q96KE9) gave a log2 fold change of 0.016. Work on ABCB6 (UniProt Q9NP58) yielded a log2 fold change of -0.003. ATAD3B (UniProt Q5T9A4) was tested, and the log2 fold change was -0.005. For BCL9L (UniProt Q86UU0), the log2 fold change was 0.036. For AP2A2 isoform 2 (UniProt O94973), the log2 fold change was 0.007. ADK (UniProt P55263) gave a log2 fold change of 0.079. For AKR1C2 (UniProt P52895), the log2 fold change was 0.001. For BCLAF1 (UniProt Q9NYF8), the log2 fold change was -0.304. Work on ACO2 (UniProt Q99798) yielded a log2 fold change of 0.077. ALDH2 (UniProt P05091) was tested, and the log2 fold change was 0.096. ATF7 isoform 6 (UniProt P17544) was tested, and the log2 fold change was 0.032. AMD1 (UniProt P17707) showed a log2 fold change of 0.091. ARFIP1 (UniProt P53367) showed a log2 fold change of 0.115. In the case of AKT1 (UniProt P31749), the log2 fold change is reported as 0. ABCA4 (UniProt P78363) was tested, and the log2 fold change was 0.062. Work on BLOC1S3 (UniProt Q6QNY0) yielded a log2 fold change of 0.093. In the case of ARL2BP (UniProt Q9Y2Y0), the log2 fold change is reported as 0.093. AGPS (UniProt O00116) showed a log2 fold change of 0.055. For AMFR (UniProt Q9UKV5), the log2 fold change was -0.046. AGPAT1 (UniProt Q99943) showed a log2 fold change of 0.013. Target BOP1 (UniProt Q14137) has a log2 fold change of -0.053. With AKAP8L (UniProt Q9ULX6) the log2 fold change was -0.006. ATP2A3 isoform 2 (UniProt Q93084) showed a log2 fold change of -0.014. With ATAD1 (UniProt Q8NBU5) the log2 fold change was 0.054.
